PPARg SRC-3 ag: PPARgamma-driven SRC-3 recruitment agonism. P37231. biochemical PPARgamma/SRC-3 coactivator recruitment assay. activation, % at 8 µM. hit rate 0.26% among 200,000; in the data active = activation above about 23%;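 also: 0% = DMSO and 100% = reference agonist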
SRC3 TRFRET art: counter-screen for PPARgamma SRC-3 recruitment agonists: TR-FRET artefact | hit rate 0.39% among 99,000 | PPARgamma/SRC-3 format; hits give high values | TR-FRET ratio at 8 µM
SRC2 TRFRET art: TR-FRET artefact, counter-screen to PPARgamma/SRC-2 agonist assay; hits give high values; TR-FRET ratio at 8 µM; hit rate 0.4% among 200,000
SRC1 TRFRET art: counter-screen for PPARgamma SRC-1 recruitment agonists: TR-FRET artefact; TR-FRET detection artefact counter-screen, emission ratio; hits give high values; TR-FRET ratio at 8 µM; hit rate 0.34% among 99,000; AID 1051; in the data active = TR-FRET ratio above about 2300
PPARg SRC-1 ag: agonists of human PPARgamma SRC-1 coactivator recruitment | P37231 | hit rate 0.41% among 200,000 | AID 631 | activation, % at 8 µM | PPARgamma-SRC-1 coactivator recruitment biochemical assay; in the data active = activation above about 19%;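 also: 0% = DMSO and 100% = reference agonist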
PPARg SRC2 recr: promotes SRC-2 coactivator recruitment by human PPARgamma; activation, % at 8 µM; PPARgamma LBD-SRC-2 recruitment, biochemical; hit rate 0.34% among 200,000; P37231; in the data active = activation above about 22%;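 also: 0% = vehicle and 100% = reference agonist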
PPARg SRC2 ag: confirmation of agonists of SRC-2 recruitment by human PPARgamma; shares compounds with PPARg SRC-3 ag; biochemical SRC-2 recruitment by PPARgamma; activation, % at 8 µM; hit rate 52% among 790; AID 1297; in the data active = activation above about 22%;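 also: 0% = vehicle alone and 100% = reference agonist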
PPARg SRC1 ag: human PPARgamma SRC-1 recruitment agonism, confirmation; shares compounds with PPARg SRC-3 ag; PPARgamma–SRC-1 coactivator recruitment biochemical assay; activation, % at 8 µM; hit rate 43% among 790; AID 1300; in the data active = activation above about 20%;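 also: 0% = vehicle wells and 100% = reference agonist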
PPARg SRC3 conf: confirmation of agonists of SRC-3 recruitment by human PPARgamma; shares compounds with PPARg SRC-3 ag; biochemical PPARgamma-SRC-3 coactivator recruitment, agonist mode; activation, % at 8 µM; hit rate 29% among 790; in the data active = activation above about 24%;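 also: 0% = vehicle wells and 100% = reference agonist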
Target sequence (P37231 whole entry, looked up): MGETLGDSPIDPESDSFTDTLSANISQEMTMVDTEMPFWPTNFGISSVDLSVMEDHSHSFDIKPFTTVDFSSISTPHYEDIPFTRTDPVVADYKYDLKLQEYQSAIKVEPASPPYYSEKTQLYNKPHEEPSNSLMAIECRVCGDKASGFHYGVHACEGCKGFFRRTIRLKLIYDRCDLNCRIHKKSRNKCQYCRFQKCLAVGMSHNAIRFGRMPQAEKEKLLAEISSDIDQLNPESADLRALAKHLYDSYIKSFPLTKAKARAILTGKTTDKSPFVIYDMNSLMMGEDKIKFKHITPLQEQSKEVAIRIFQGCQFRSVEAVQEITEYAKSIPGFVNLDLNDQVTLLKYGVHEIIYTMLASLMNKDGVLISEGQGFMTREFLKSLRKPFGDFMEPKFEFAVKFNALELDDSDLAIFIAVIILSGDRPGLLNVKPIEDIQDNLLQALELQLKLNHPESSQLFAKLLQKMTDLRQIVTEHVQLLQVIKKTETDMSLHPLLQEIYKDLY
Target sequence (Q9Y6Q9 whole entry, looked up): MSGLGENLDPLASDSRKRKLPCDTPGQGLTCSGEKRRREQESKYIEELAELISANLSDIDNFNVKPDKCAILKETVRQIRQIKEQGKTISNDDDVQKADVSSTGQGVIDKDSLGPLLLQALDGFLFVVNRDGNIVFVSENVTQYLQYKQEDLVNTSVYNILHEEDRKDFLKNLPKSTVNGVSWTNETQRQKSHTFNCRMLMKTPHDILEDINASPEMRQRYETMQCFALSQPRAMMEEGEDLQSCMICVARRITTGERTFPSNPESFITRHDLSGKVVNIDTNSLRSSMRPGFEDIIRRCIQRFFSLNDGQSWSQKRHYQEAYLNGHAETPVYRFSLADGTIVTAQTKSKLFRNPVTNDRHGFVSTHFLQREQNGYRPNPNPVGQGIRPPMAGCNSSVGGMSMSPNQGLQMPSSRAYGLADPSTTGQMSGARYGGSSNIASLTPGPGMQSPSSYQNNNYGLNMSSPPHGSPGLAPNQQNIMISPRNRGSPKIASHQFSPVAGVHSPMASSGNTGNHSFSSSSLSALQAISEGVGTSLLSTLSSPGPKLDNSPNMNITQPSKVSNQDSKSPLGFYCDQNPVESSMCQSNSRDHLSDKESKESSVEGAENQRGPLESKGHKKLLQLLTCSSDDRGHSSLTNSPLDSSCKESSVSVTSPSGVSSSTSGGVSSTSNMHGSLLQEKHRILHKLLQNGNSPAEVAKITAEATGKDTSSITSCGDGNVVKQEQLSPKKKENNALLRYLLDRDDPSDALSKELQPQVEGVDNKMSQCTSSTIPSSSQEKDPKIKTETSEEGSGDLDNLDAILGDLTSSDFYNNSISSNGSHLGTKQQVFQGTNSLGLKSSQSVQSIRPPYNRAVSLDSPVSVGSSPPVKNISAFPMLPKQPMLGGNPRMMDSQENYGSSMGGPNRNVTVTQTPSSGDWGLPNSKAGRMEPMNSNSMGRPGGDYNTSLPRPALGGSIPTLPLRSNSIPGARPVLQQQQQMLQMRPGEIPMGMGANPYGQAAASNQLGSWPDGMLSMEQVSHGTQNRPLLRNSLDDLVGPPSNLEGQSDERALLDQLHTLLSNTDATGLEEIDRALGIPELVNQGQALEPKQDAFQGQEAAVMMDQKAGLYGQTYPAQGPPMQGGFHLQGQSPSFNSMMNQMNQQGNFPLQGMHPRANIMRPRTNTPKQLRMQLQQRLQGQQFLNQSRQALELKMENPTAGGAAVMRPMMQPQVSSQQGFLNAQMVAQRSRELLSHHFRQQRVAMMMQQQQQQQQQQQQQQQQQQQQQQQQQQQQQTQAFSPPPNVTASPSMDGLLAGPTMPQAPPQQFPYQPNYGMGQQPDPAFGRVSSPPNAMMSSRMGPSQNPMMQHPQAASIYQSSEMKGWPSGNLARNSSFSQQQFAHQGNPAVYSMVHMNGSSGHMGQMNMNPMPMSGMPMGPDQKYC
* = called active by the depositor. A selection: hits, their analogues and other compounds. The true share with any hit is near 0.84%. Rule as the data show it, unless noted: active = TR-FRET ratio above about 2000; inactive = the rest.

For COC(=O)COc1ccc(S(=O)(=O)N2CCc3ccccc3C2)cc1C the results were PPARg SRC-3 ag -7, SRC2 TRFRET art 1215, PPARg SRC-1 ag -4 and PPARg SRC2 recr 3.
Screening COC(=O)C1CC(O)CN1C(=O)Nc1ccccc1 (stereo not drawn) returned PPARg SRC-3 ag 0, SRC3 TRFRET art 1372, SRC2 TRFRET art 1364, SRC1 TRFRET art 1637, PPARg SRC-1 ag 4 and PPARg SRC2 recr 1.
For Cc1ccc(S(=O)(=O)NCC(=O)OCC(=O)c2ccc(Br)s2)cc1 the results were PPARg SRC-3 ag 66*, SRC2 TRFRET art 1836, PPARg SRC-1 ag 36*, PPARg SRC2 recr 55*, PPARg SRC2 ag 51*, PPARg SRC1 ag 32* and PPARg SRC3 conf 35*.
CCn1c(=S)[nH]c2scc(-c3cccs3)c2c1=O was read as PPARg SRC-3 ag 39*, SRC3 TRFRET art 2804*, SRC2 TRFRET art 2915*, SRC1 TRFRET art 3314*, PPARg SRC-1 ag 52*, PPARg SRC2 recr 49*, PPARg SRC2 ag 60*, PPARg SRC1 ag 44* and PPARg SRC3 conf 39*.
For COc1ccc(CC(=O)Nc2ccc(-c3nc4cc(C)ccc4o3)c(O)c2)cc1OC the results were PPARg SRC-3 ag 24, SRC2 TRFRET art 1476, PPARg SRC-1 ag 43*, PPARg SRC2 recr 2, PPARg SRC2 ag 41*, PPARg SRC1 ag 28* and PPARg SRC3 conf 25*.
Cc1ccccc1NCC(=O)N/N=C/C(Br)=C/c1ccccc1 was read as PPARg SRC-3 ag 8, SRC2 TRFRET art 1505, PPARg SRC-1 ag 1 and PPARg SRC2 recr 1.
Screening Cn1c(=O)cc(SCC(=O)NCc2cccnc2)c2ccccc21 returned PPARg SRC-3 ag 38*, SRC2 TRFRET art 1858, PPARg SRC-1 ag 28*, PPARg SRC2 recr 22*, PPARg SRC2 ag 24*, PPARg SRC1 ag 18 and PPARg SRC3 conf 17.
Screening Cc1cc(NC(=O)COc2ccc3oc4ccccc4c3c2)no1 returned PPARg SRC-3 ag 11, SRC2 TRFRET art 1701, PPARg SRC-1 ag 27*, PPARg SRC2 recr 21, PPARg SRC2 ag 12, PPARg SRC1 ag 13 and PPARg SRC3 conf 7.
For Cn1c(=S)[nH]c2c(c1=O)C(C)(C)Cc1ccccc1-2 the results were PPARg SRC-3 ag 25*, SRC3 TRFRET art 2669*, SRC2 TRFRET art 2681*, SRC1 TRFRET art 3109*, PPARg SRC-1 ag 40*, PPARg SRC2 recr 45*, PPARg SRC2 ag 37*, PPARg SRC1 ag 24* and PPARg SRC3 conf 24*.
O=C(COC(=O)c1cc(-c2cccc(Br)c2)nc2ccccc12)NCC1CCCO1 (stereo not drawn) was read as PPARg SRC-3 ag 3, SRC3 TRFRET art 1524, SRC2 TRFRET art 1589, SRC1 TRFRET art 1864, PPARg SRC-1 ag -6 and PPARg SRC2 recr 2.
`COCCNC(=O)NC(=O)CSc1nc(C)c(C)c(C)n1` gave PPARg SRC-3 ag -2, SRC3 TRFRET art 1497, SRC2 TRFRET art 1414, SRC1 TRFRET art 1599, PPARg SRC-1 ag -6 and PPARg SRC2 recr -5.
O=C(NCc1ccco1)C1CCCN1C(=O)Nc1ccccc1Cl (stereo not drawn) was read as PPARg SRC-3 ag 2, SRC3 TRFRET art 1686, SRC2 TRFRET art 1467, SRC1 TRFRET art 1577, PPARg SRC-1 ag -3 and PPARg SRC2 recr -1.
For Cc1ccc(-n2c(-c3cccc(C)c3)n[nH]c2=S)cc1 the results were PPARg SRC-3 ag 36*, SRC2 TRFRET art 1998*, PPARg SRC-1 ag 20*, PPARg SRC2 recr 32*, PPARg SRC2 ag 30*, PPARg SRC1 ag 22* and PPARg SRC3 conf 21.
For CCCCCC1CC(CC#CCN2CCOCC2)C(=O)O1 (stereo not drawn) the results were PPARg SRC-3 ag 3, SRC3 TRFRET art 1307, SRC2 TRFRET art 1594, SRC1 TRFRET art 1884, PPARg SRC-1 ag -5 and PPARg SRC2 recr -1.
Screening Cn1c(=O)cc(OCC(=O)NCCCN2CCN(Cc3ccccc3)CC2)c2ccccc21 returned PPARg SRC-3 ag 4, SRC2 TRFRET art 1472, PPARg SRC-1 ag 3 and PPARg SRC2 recr 8.
`CCCCn1c(=S)[nH]c2ccc(N3CCOCC3)cc2c1=O` gave PPARg SRC-3 ag 3, SRC3 TRFRET art 1807, SRC2 TRFRET art 1492, SRC1 TRFRET art 1816, PPARg SRC-1 ag -3 and PPARg SRC2 recr 14.
For Cc1n[nH]c(C)c1CCc1nc2c3ccccc3nc(SCC(N)=O)n2n1 the results were PPARg SRC-3 ag 5, SRC2 TRFRET art 1450, PPARg SRC-1 ag 0 and PPARg SRC2 recr 0.
For CC(=O)Nc1ccc(N2CC(C)(C)C2=O)cc1 the results were PPARg SRC-3 ag -2, SRC3 TRFRET art 1583, SRC2 TRFRET art 1587, SRC1 TRFRET art 1431, PPARg SRC-1 ag 3 and PPARg SRC2 recr -2.
Screening CCOC(=O)N1CCN(C(=O)c2cc3c(s2)-c2ccccc2OC3)CC1 returned PPARg SRC-3 ag 38*, SRC2 TRFRET art 1847, PPARg SRC-1 ag 20*, PPARg SRC2 recr 13, PPARg SRC2 ag 8, PPARg SRC1 ag 9 and PPARg SRC3 conf 4.
`O=C(Nc1ccc(-c2nc3ccc(NC(=O)c4cccs4)cc3[nH]2)cc1)c1cccs1` gave PPARg SRC-3 ag 12, SRC2 TRFRET art 1552, PPARg SRC-1 ag 21*, PPARg SRC2 recr 27*, PPARg SRC2 ag 11, PPARg SRC1 ag 1 and PPARg SRC3 conf 5.
O=C(Nc1ccc2nc(-c3cccs3)[nH]c2c1)c1cccs1 was read as PPARg SRC-3 ag 1, SRC2 TRFRET art 1449, PPARg SRC-1 ag -2 and PPARg SRC2 recr -1.
For COC(=O)c1ccc(C2C(C(=O)c3cc4ccccc4o3)=C(O)C(=O)N2CCCN(C)C)cc1 (stereo not drawn) the results were PPARg SRC-3 ag 29*, SRC2 TRFRET art 1943, PPARg SRC-1 ag 22*, PPARg SRC2 recr 18, PPARg SRC2 ag 25*, PPARg SRC1 ag 22* and PPARg SRC3 conf 19.
Cn1c(=O)cc(SCC(=O)NCCCN2CCN(c3ccc(F)cc3)CC2)c2ccccc21 was read as PPARg SRC-3 ag 134*, SRC2 TRFRET art 4545*, PPARg SRC-1 ag 97*, PPARg SRC2 recr 95*, PPARg SRC2 ag 51*, PPARg SRC1 ag 34* and PPARg SRC3 conf 36*.
Screening CCOc1ccc(CCNC(=O)COc2cc(=O)n(C)c3ccccc23)cc1OCC returned PPARg SRC-3 ag -5, SRC3 TRFRET art 1439, SRC2 TRFRET art 1368, SRC1 TRFRET art 1630, PPARg SRC-1 ag -8 and PPARg SRC2 recr -10.
`Cc1ccccc1C(=O)Nc1nnc(-c2ccco2)s1` gave PPARg SRC-3 ag 11, SRC3 TRFRET art 1974, SRC2 TRFRET art 2099*, SRC1 TRFRET art 2497*, PPARg SRC-1 ag 24*, PPARg SRC2 recr 16, PPARg SRC2 ag 42*, PPARg SRC1 ag 36* and PPARg SRC3 conf 26*.

Screening results: PubChem, The Scripps Research Institute Molecular Screening Center
